Assay results reported in PubChem BioAssay (NCATS).
Results filed as inconclusive are left out. Active and inactive are the calls of the source. Calls follow the shape of the dose curve; as a rule, active = well fitted inhibition curve with a large enough effect; inconclusive = small, poorly fitted or top-dose-only effect; inactive = flat fitted curve, though single readings scatter.

Each molecule was assayed on astro (assay: Drug repurposing screens with cells derived from glioblastoma tumor samples (AID 1345199; also: nearly all actives have a fitted effect of over 40% in size)). Settings: viability, ATP luminescence, 48 h; series mostly up to 45.9 µM; activity, negative = cell killing: at the top concentration.
Protocol: CD133+ cells were isolated from GBM patient biopsies and cultured as neurospheres. Neurospheres from four patients were used to screen the NCATS pharmaceutical collection (NPC) library of approved drugs and bioactive compounds. […] The neurospheres were incubated with drugs for 48 hours in 1536-well format, then assayed with an ATP content cell viability assay. […] These hits were cherry picked to confirm activity in the four original GBM lines screened plus three other slower growing GMB lines (unable to yield enough cells for a full primary screen). Variable activities of the confirmed primary hits in the different GBM patient lines were observed. The patient line 206 responded to the greatest number of compounds and line 923 responded to the least amount of active compounds.
% is scaled to controls: 0 for no effect and ±100 for the full control effect; potency is read from the fitted curve at half-maximal effect.

SMILES | activity, negative = cell killing | Potency
CC(C)(C)NCC(O)c1ccccc1Cl (stereo not given) | -20.8% (inactive) | –
CC(C)c1cccc(C(C)C)c1O | -22.4% (inactive) | –
Clc1ccc(C(c2ccc(Cl)cc2)C(Cl)(Cl)Cl)cc1 | -9.85% (inactive) | –
CN1C(=O)COc2c(C(=O)NC3CN4CCC3CC4)cc(Cl)cc21 (stereo not given) | -26.6% (inactive) | –
CCCCC/C=C\C/C=C\C/C=C\C/C=C\CCCC(=O)NCC(=O)O | 0.313% [at 4.17 µM] (inactive) | –
C[C@]12CCC(=O)C=C1CC[C@@H]1[C@@H]2CC[C@@]2(C)[C@H]1CC[C@]2(C)O | -27.9% (inactive) | –
O=[N+]([O-])O[C@H]1CO[C@H]2[C@@H]1OC[C@H]2O[N+](=O)[O-] | 0.374% (inactive) | –
CC(C)(C)NCC(O)c1cc(Cl)c(N)c(C(F)(F)F)c1 (stereo not given) | -17.2% (inactive) | –
C#C[C@]1(O)CC[C@H]2[C@@H]3CCC4=CC(=O)CC[C@]4(C)[C@H]3CC[C@@]21C | -3.18% (inactive) | –
C[C@H](N)C(=O)c1ccccc1 | – | inactive
CC(=O)OCC1=C(C(=O)O)N2C(=O)[C@@H](N)[C@H]2SC1 | -9.66% [at 21.2 µM] (inactive) | –
Nc1nc(N)nc(NC2CC2)n1 | -17.1% (inactive) | –
CCN[C@H](C)Cc1cccc(C(F)(F)F)c1 | -9.81% [at 91.6 µM] (inactive) | –
CCC1(CC)C(=O)C=CNC1=O | -6.92% (inactive) | –
CNC(C)(C)Cc1ccccc1 | -9.35% [at 21.2 µM] (inactive) | –
CN[C@@H](C)Cc1ccccc1 | -13.6% [at 91.6 µM] (inactive) | –
CC(C)(C)c1ccc(O)cc1 | -11.7% (inactive) | –
CC(=O)NC1CCSC1=O (stereo not given) | – | inactive
COP(=S)(OC)Oc1ccc(SC)c(C)c1 | -13.2% (inactive) | –
CN1C(=O)CC(=O)N(c2ccccc2)c2cc(Cl)ccc21 | -5.82% (inactive) | –

SMILES | activity, negative = cell killing | Potency
O=C(Nc1ccc(Br)cc1)c1cc(Br)cc(Br)c1O | – | 7.08 µM (active)
CCCCCCCCCC(=O)O[C@H]1CC[C@H]2[C@@H]3CCC4=CC(=O)CC[C@@H]4[C@H]3CC[C@]12C | -24.4% (inactive) | –
COc1cc(CC(C)N)cc(OC)c1OC (stereo not given) | -3.9% [at 108 µM] (inactive) | –
COC1CC(=C(c2cccs2)c2cccs2)C[N+](C)(C)C1 (stereo not given) | -20.9% (inactive) | –
CN1C(=O)C(O)N=C(c2ccccc2)c2cc(Cl)ccc21 (stereo not given) | -18% (inactive) | –
C[N+]1(CCF)[C@@H]2CC[C@H]1CC(OC(=O)C(O)(c1ccccc1)c1ccccc1)C2 (stereo not given in full) | -10.7% (inactive) | –
O=C(N/N=C/c1ccc([N+](=O)[O-])o1)c1cc([N+](=O)[O-])cc([N+](=O)[O-])c1O | -20.7% (inactive) | –
CCN(CC)C(=O)[C@@H]1C=C2c3cccc4[nH]cc(c34)C[C@H]2N(C)C1 | – | inactive
CN1CC[C@]23c4c5ccc(O)c4O[C@H]2[C@@H](O)CC[C@H]3[C@H]1C5 | -3.1% [at 91.6 µM] (inactive) | –
c1ccc2c(c1)sc1ccccc12 | -10.5% (inactive) | –
COc1cc(CCN)cc(OC)c1OC | 3.29% [at 108 µM] (inactive) | –
CCOP(=S)(OCC)Oc1ccc2c(C)c(Cl)c(=O)oc2c1 | -7.56% (inactive) | –
CCN(CC)CCc1c[nH]c2ccccc12 | -14.5% [at 108 µM] (inactive) | –
Oc1ccc(Cl)cc1 | -13% (inactive) | –
COC(=O)[C@@H](N)CCCN/C(N)=N/[N+](=O)[O-] | -0.153% (inactive) | –
NC1=NC(=O)C(c2ccccc2)O1 (stereo not given) | -2.65% (inactive) | –
CCN[C@@H](C)Cc1cccc(C(F)(F)F)c1 | -0.222% [at 91.6 µM] (inactive) | –
C=CCC1([C@H](C)CCC)C(=O)NC(=O)NC1=O | -26.7% [at 91.6 µM] (inactive) | –
CCCCCCC(=O)CCCCCC/C=C/C[C@@H](O)[C@H](O)[C@@](N)(CO)C(=O)O | – | inactive
CCC(C)(C)c1ccc(O)cc1 | -7.46% (inactive) | –
